Test [1] has as its system TRPC4 beta (transient receptor potential cation channel C4), mouse. The experiment in a line: activators of mouse TRPC4 channel, confirmation, cell-based, Fluo4 calcium, HEK293 TRPC4beta/mu-opioid, duplicates, 10 µM (AID 2426;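 active = fluorescence ratio normalized to control raised more than 50% in primary screen plus both repeat runs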). The conditions noted are these: Fluo4 calcium fluorescence, at 10 µM; stronger effect = higher value.
Test [2] concerns transient receptor potential cation channel C4 beta (TRPC4), mouse. The test can be described thus: activators of mouse TRPC4 channel, confirmation, cell-based, second round, Fluo4, HEK293 TRPC4beta/mu-opioid, 1 µM (AID 2461;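 active = primary screen active and over 50% activation in each of two duplicate runs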). As to conditions: Fluo4 calcium fluorescence, at 1 µM; stronger effect = higher value.
Test [3] concerns TRPC4 (transient receptor potential cation channel C4 beta), mouse. The test can be described thus: positive allosteric modulators of mouse TRPC4, confirmation, cell-based, second round, Fluo-4, HEK293 TRPC4beta/mu-opioid, 1 µM (AID 2554;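 active = primary screen hit whose fluorescence ratio, in both repeats, exceeds the weak agonist control mean by 3 SD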). The conditions noted are these: DAMGO EC20, Fluo-4 calcium flux, at 1 µM; stronger effect = higher value.
For test [4], the system named is TRPC4 beta (transient receptor potential cation channel C4), mouse. The experiment in a line: positive allosteric modulators of mouse TRPC4, confirmation, cell-based, Fluo-4, HEK293 TRPC4beta/mu-opioid (AID 2555;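 active = primary screen hit whose calcium fluorescence ratio, in both repeats, exceeds the weak agonist control mean by 3 SD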). The conditions noted are these: DAMGO EC20, Fluo-4 calcium flux, at 10 µM; stronger effect = higher value.
Test [5] concerns the target Short transient receptor potential channel 4 (Mus musculus) (UniProt Q9QUQ5). The test can be described thus: inhibitors of mouse TRPC4 channel, confirmation, cell-based, Fluo4, HEK293 TRPC4beta/mu-opioid (AID 2636;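 active = calcium signal cut by more than 3 SD below the full-agonist control yet still positive, in both repeats and the earlier primary screen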). The conditions noted are these: DAMGO, Fluo4 calcium flux, at 10 µM; stronger effect = higher value. In general terms: Calcium flux is commonly read through the fluorescence of an indicator in the cells.

Test [6] has the same target. The test can be described thus: inhibitors of mouse TRPC4 channel, confirmation, cell-based, second round, Fluo4, HEK293 TRPC4beta/mu-opioid, 1 µM (AID 2637).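 For inhibition: percent of integrated ratio relative to wells lacking test compound.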 As to conditions: Fluo4 calcium flux, DAMGO, at 1 µM; stronger effect = higher value.
Test [7] shares this target. The test can be described thus: mouse TRPC4 channel activators, dose response, cell-based, HEK293 TRPC4/mu-opioid, Fluo-4 calcium (AID 434937;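 active = primary screen activator hit with a dose response curve and TRPC4 channel activation at any tested dose; inactive = no activation, no dose response, or not a primary hit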).
Test [8] shares this target. The test can be described thus: TRPC4 positive allosteric modulators, dose response, cell-based, HEK293 TRPC4/mu-opioid, Fluo-4 calcium, EC20 DAMGO (AID 434941;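 active = earlier screen potentiator hit that boosts the TRPC4 ion channel at some dose, with a dose response; inactive = no potentiation, no dose response, or not a prior hit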;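 note: calcium entry triggered by an EC20 dose of DAMGO at the co-expressed mu-opioid receptor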).
Test [9] addresses Short transient receptor potential channel 6 (Mus musculus) (UniProt Q61143). The test can be described thus: inhibition of mouse TRPC6 channel, confirmation, selectivity assay for TRPC4 inhibitor project, cell-based, HEK293, membrane potential dye, duplicate (AID 434948;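 active = active in primary screen and both duplicates, each dropping signal beyond three positive-control SD with fluorescence still positive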). As to conditions: HEK293 TRPC6, membrane potential dye fluorescence, at 10 µM, stimulated with maximal-effect acetylcholine; stronger effect = higher value.

The target is the same in test [10]. The experiment in a line: activation of mouse TRPC6 channel, confirmation, selectivity assay for TRPC4 activator project, cell-based, HEK293, membrane potential dye, duplicate (AID 434950;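 active = membrane potential signal rise above negative control mean plus 3 SD in both duplicates, also active in the earlier TRPC4 screen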). The conditions noted are these: HEK293 TRPC6, membrane potential fluorescence, at 10 µM; stronger effect = higher value.
The target is the same in test [11]. The experiment in a line: TRPC6 potentiation by TRPC4 potentiator hits, confirmation, selectivity assay for TRPC4 potentiator project, HEK293 cells, membrane potential dye, duplicate (AID 434952;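 active = compound raising the membrane signal above positive-control mean plus 3 SD in both repeats, and a primary screen hit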). The conditions noted are these: HEK293 TRPC6, membrane potential dye fluorescence, at 10 µM, maximal acetylcholine added after compound; stronger effect = higher value.
Test [12] addresses Short transient receptor potential channel 4 (Mus musculus) (UniProt Q9QUQ5). The test can be described thus: calcium flux activators in TRPC4/5HT1a cells, counter-screen for TRPC4 activator project, cell-based, second counter screen, HEK293 TRPC4/5HT1a, Fluo-4 (AID 434977;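 active = calcium signal rise above buffer-control mean plus 5 SD in both duplicates, and also a hit in the primary screen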). The conditions noted are these: Fluo-4 calcium flux, at 10 µM; stronger effect = higher value.
The nature of test [13]: calcium flux inhibitors in TRPC4/5HT1a cells, confirmation, counter-screen for TRPC4 inhibitor project, cell-based, second counter screen, HEK293 TRPC4/5HT1a, Fluo-4 (AID 434978;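 active = primary screen active whose calcium signal fell more than 3 SD beyond the full-serotonin control mean in both duplicate plates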;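 for outcome: serotonin given first at submaximal then at maximal dose after compound preincubation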). As to conditions: Fluo-4 calcium flux, at 10 µM, serotonin added to trigger calcium flux; stronger effect = higher value.
For test [14], the system named is TRPC4 (mouse), co-expressed with 5HT1a in HEK293. The experiment in a line: calcium flux potentiators in TRPC4/5HT1a cells, confirmation, counter-screen for TRPC4 potentiator project, cell-based, second counter screen, HEK293 TRPC4/5HT1a, Fluo-4 (AID 434979;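 active = signal rise over 3 SD above mean of control wells given weak agonist, in both repeats and first screen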). As to conditions: Fluo-4 calcium flux, at 10 µM, serotonin added at its EC20 dose; stronger effect = higher value.
Test [15] can be described thus: calcium flux activation in mu-opioid HEK293 cells, confirmation, counter-screen for TRPC4 activator project, cell-based, HEK293 mu-opioid receptor line (AID 449723;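 active = hit in primary screen, with calcium signal over 5 SD above buffer well mean in both duplicates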;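 note: counter screen cells carry the mu-opioid receptor alone and lack TRPC4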). As to conditions: Fluo-4 calcium fluorescence, at 10 µM; stronger effect = higher value.
Test [16] is described as follows: calcium flux enhancement in mu-opioid HEK293 cells, confirmation, counter-screen for TRPC4 allosteric potentiator project, cell-based, HEK293 mu-opioid receptor line (AID 449724;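 active = calcium signal rise more than 3 SD above the low-dose agonist control mean, in both duplicate plates and the primary screen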;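 note: HEK293 cells carrying mu-opioid receptor only with no TRPC4 channel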). The conditions noted are these: Fluo-4 calcium flux, at 10 µM, compound added before EC20 DAMGO stimulus; stronger effect = higher value.

The values below come from PubChem BioAssay.

Each structure is given as a SMILES string. For some assays here: Results with a measured potency or affinity are listed apart. Active and inactive are the calls of the source.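 Rule for the calls, unless noted: active = calcium signal ratio cut to more than 3 SD under the fully stimulated control mean yet still positive, in both repeats and the primary screen; inactive = the rest.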

Usually inhibition stands for the percentage by which the read-out fell short of the control.

Short transient receptor potential channel 4 (Mus musculus), sequence (Q9QUQ5 whole entry, looked up): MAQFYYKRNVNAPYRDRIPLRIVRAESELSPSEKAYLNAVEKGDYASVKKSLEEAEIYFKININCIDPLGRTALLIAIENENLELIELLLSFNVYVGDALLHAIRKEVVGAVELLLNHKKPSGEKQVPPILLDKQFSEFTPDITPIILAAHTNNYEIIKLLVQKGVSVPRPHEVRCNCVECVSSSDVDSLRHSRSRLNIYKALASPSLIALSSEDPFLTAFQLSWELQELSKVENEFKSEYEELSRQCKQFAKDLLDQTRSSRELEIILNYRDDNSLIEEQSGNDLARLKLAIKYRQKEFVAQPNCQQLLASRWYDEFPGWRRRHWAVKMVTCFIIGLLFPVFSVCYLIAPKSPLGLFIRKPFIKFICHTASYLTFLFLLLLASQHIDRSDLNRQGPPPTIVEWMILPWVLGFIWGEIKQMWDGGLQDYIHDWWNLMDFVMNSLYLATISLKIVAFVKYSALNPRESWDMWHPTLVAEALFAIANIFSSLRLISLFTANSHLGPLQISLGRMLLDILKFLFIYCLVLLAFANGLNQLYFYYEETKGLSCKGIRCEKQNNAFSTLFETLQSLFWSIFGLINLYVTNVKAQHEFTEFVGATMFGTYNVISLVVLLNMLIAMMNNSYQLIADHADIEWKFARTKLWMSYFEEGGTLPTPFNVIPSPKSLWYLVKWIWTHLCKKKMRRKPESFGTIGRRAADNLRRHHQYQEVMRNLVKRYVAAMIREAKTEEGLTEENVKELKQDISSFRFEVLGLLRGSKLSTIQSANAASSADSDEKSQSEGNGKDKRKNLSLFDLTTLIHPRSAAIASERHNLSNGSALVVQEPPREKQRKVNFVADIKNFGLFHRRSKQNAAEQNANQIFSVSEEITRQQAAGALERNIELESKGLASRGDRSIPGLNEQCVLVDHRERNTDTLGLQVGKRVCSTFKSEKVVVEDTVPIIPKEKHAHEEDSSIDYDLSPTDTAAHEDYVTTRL
Short transient receptor potential channel 6 (Mus musculus), sequence (Q61143 whole entry, looked up): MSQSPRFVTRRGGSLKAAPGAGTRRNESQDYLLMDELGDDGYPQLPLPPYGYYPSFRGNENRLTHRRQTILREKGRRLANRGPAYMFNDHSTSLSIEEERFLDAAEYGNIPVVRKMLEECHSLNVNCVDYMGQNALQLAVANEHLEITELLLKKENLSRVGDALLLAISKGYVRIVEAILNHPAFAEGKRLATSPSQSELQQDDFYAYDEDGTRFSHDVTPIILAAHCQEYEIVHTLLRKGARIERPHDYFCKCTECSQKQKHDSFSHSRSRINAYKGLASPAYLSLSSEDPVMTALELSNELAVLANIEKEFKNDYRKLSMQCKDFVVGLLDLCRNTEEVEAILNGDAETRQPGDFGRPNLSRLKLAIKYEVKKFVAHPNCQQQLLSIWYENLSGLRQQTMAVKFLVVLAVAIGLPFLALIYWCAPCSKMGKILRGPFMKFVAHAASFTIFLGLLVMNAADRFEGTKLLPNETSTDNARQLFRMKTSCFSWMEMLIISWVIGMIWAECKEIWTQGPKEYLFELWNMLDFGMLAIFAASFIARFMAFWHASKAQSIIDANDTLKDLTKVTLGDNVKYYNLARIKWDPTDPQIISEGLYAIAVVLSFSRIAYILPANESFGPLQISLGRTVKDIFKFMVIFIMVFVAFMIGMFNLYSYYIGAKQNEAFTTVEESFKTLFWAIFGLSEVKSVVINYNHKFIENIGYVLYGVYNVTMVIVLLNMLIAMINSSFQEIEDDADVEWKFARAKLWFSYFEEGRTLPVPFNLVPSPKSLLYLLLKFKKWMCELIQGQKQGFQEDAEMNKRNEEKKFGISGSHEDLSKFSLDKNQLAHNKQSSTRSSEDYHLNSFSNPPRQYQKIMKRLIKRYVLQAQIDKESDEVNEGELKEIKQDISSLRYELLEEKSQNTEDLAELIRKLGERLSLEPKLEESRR

Regarding `CCOC(=O)C1(CCc2ccccc2)CCN(Cc2ccccn2)CC1`, the result in test [1], in [2], in test [3], in test [4], in test [6] and in test [7] was inactive. The outcome in test [8], in test [9], in [10], in test [11], in test [12] and in test [13] was inactive. Also, the outcome in [14], in test [15] and in test [16] was inactive. Moreover, the inhibition in [5] was 88% (active).
Regarding `CCCCNCc1cc(Cl)c(OCCC)c(OCC)c1`, the result in test [1], in test [2], in [3], in [4], in test [6] and in [7] was inactive. Moreover, the outcome in test [8], in test [9], in test [10], in test [11], in test [12] and in test [13] was inactive. Moreover, the outcome in [14], in test [15] and in test [16] was inactive. Further, in [5], the inhibition is 86% (active).
In the case of `Cc1ccc2c(c1)N(C(=O)CCC(=O)Nc1ccccc1Br)CC(C)O2` (stereo not drawn), the result in [1], in [2], in [3], in [4], in test [7] and in test [8] was inactive. The compound was classed as inactive in test [9], in [10], in test [11], in test [12], in [14] and in test [15]. Besides, the outcome in test [16] was inactive. For the same compound, the inhibition in test [5] was 90% (active); in test [6] it was 46% (active); in test [13], 31.8% (active).
Consider `CCCCC(CC)C(=O)Nc1ncc([N+](=O)[O-])s1` (stereo not drawn), for which the outcome in test [1], in test [2], in [3], in [4], in test [6] and in [7] was inactive. The outcome in test [8], in test [10], in test [11], in test [12], in test [14] and in test [15] was inactive. Further, in test [16], the outcome was inactive. The inhibition in [5] is 81% (active); in test [9], 33.5% (active); in test [13] it was 27.7% (active).
Consider `O=C(OCC(=O)N1CCc2ccccc2C1)c1cccc([N+](=O)[O-])c1`, for which the outcome in test [1], in [2], in [3], in test [4], in [7] and in [8] was inactive. Further, the compound was classed as inactive in test [9], in test [10], in test [11], in [12], in test [14] and in test [15]. Further, the result in [16] was inactive. Also, the inhibition in test [5] was 95% (active); in test [6] it was 47% (active); in [13], 40.7% (active).
Turning to `CC(C)c1nc(CNC(=O)CC2C(=O)NCCN2Cc2ccc(F)cc2Cl)cs1` (stereo not drawn), the outcome in test [1], in test [2], in test [3], in [4], in test [6] and in test [7] was inactive. For the same compound, the outcome in test [8], in test [9], in [10], in test [11], in test [12] and in test [13] was inactive. The result in test [14], in test [15] and in [16] was inactive. In addition, in [5], the inhibition was 92% (active).
Regarding `COc1cccc(C(CNC(=O)C(c2ccccc2)c2ccccc2)N(C)C)c1` (stereo not drawn), the outcome in [1], in test [2], in test [3], in test [4], in [6] and in test [7] was inactive. For the same compound, the outcome in test [8], in [9], in [10], in test [11], in test [12] and in test [13] was inactive. In addition, the result in test [14], in test [15] and in [16] was inactive. Besides, the inhibition in test [5] is 89% (active).
Consider `OC1(c2ccc(F)cc2)CCN(Cc2ccccc2)C1` (stereo not drawn), for which the outcome in [1], in test [2], in [3], in test [4], in test [7] and in test [8] was inactive. Further, the compound was classed as inactive in test [9], in [10], in [11], in test [12], in test [14] and in [15]. The result in test [16] was inactive. Also, the values for the inhibition in [5], in test [6] and in [13] were 98% (active), 55% (active) and 18.4% (active), respectively.
